The results in this text go back to PubChem BioAssay.

Calls of active or inactive are those of the source. Unless noted, how the calls were made is not given here.

For assay [1], the system named is Wnt5a (protein binding on small-molecule microarray). Kind of assay: small molecules binding Wnt5a protein – biophysical, small-molecule microarray, 635/667 nm fluorescence, primary screen (AID 1142).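 Further: fluorescence read at 667 nm with signal to noise per printed feature.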 To be noted: 635 nm fluorescence, higher = more signal.
Assay [2] is described as follows: ATP-based viability of Huh7 replicon cells – cell-based, CellTiter-Glo luminescence, basal, 48 h, cytotoxicity control for HCV replication inhibitor project, primary screen (AID 1143).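 Further: Huh7 hepatoma cells carrying a hepatitis C replication reporter with no stimulus; test concentration not given here.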 Conditions: higher = more signal, called active from +8 up or from −8 down. On the technique in general: A replicon is a self-replicating genome or part of one, used to study replication in cells.

A short description of assay [3]: Pseudomonas biofilm growth suppression – PAO1 strain, BacTiter-Glo luminescence, LB-PBS, primary screen (AID 1144). Conditions: P. aeruginosa PAO1 biofilm, 12 h, higher = more signal.
Assay [4] is described as follows: basal CRE-LacZ reporter activity in PC12 – cell-based, unstimulated, primary screen (AID 1145). Conditions: no forskolin, luminescence, 4.5 h, higher = more signal, called active from +8 up or from −8 down.
The nature of assay [5]: forskolin-driven CRE-LacZ activity in PC12 – cell-based, CRE-LacZ reporter, forskolin-stimulated, primary screen (AID 1146).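 Further: PC12 cells with 6xCRE LacZ reporter stimulated by forskolin 10 µM; beta-galactosidase reporter signal reflecting CREB driven transcription.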 To be noted: luminescence, 4.5 h, higher = more signal, called active from +8 up or from −8 down.
The target in assay [6] is Streptavidin (Streptomyces avidinii) (UniProt P22629). Kind of assay: compounds binding control protein streptavidin – biophysical, small-molecule microarray, 635/667 nm fluorescence, artefact control for SMM compound annotation, primary screen (AID 1147).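 Further: signal reflects streptavidin binding to arrayed compounds as a control protein.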 To be noted: higher = more signal.
Assay [7] in a line: probe aInhba binding on compound microarray – biochemical, small-molecule microarray, 635/667 nm fluorescence, primary screen (AID 1148).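 Further: score merges 667nm spot fluorescence with signal-to-noise for antibody binding to printed compounds.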 To be noted: higher = more signal.
Assay [8] has as its target Torsin-1A (Homo sapiens) (UniProt O14656). Kind of assay: TOR1A wild-type binding on microarray – cell lysate, small-molecule microarray, lysate, 635/667 nm, primary screen (AID 1149). To be noted: COS7 hTOR1A-WT lysate, 635 nm fluorescence, higher = more signal.
Assay [9] shares this target. Briefly: torsin A mutant lysate binding on microarrays – cell lysate, small-molecule microarray, COS7 lysate, 635/667 nm fluorescence, primary screen (AID 1150).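 Further: score pools 667 nm emission and signal to noise measuring lysate protein binding.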 To be noted: COS7 hTOR1A mutant lysate, 635 nm fluorescence, higher = more signal.
The subject of assay [10] is Sonic hedgehog protein (Shh). Kind of assay: Sonic hedgehog microarray binding compounds – biochemical, small-molecule microarray, 635/667 nm fluorescence, primary screen (AID 1151).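 Further: Shh protein binding to compounds spotted on small-molecule microarray slides; score combines spot fluorescence intensity with signal-to-noise across triplicate slides.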 To be noted: 635 nm fluorescence, higher = more signal.
A short description of assay [11]: optical density shifts of acrAB sulA E. coli – strain DRC41, OD650, 48 h, E. coli filamentation inducer project, primary screen (AID 1152).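 Further: E. coli MC1000 strain DRC41 lacking acrAB efflux pump and sulA.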 To be noted: higher = more signal, called active from +8 up or from −8 down.
A short description of assay [12]: probe aLefty1 binding on compound microarray – biochemical, small-molecule microarray, 635/667 nm fluorescence, primary screen (AID 1153).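 Further: score merges spot fluorescence with signal-to-noise ratio from the scanned slide images.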 To be noted: higher = more signal.
Assay [13] in a line: plasmodial surface anion channel blockers, osmotic lysis – cell-based, P. falciparum Indochina, OD700, 1 h, primary screen (AID 1154). To be noted: P. falciparum Indochina infected RBC osmotic lysis, higher = more signal, called active from +8 up or from −8 down.
A short description of assay [14]: plasmodial surface anion channel blockers, osmotic lysis – cell-based, P. falciparum Indochina, OD700, 2 h, primary screen (AID 1155).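 Further: lysis reports solute entry through the parasite surface anion channel PSAC.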 To be noted: P. falciparum Indochina infected erythrocytes, higher = more signal, called active from +8 up or from −8 down.
A short description of assay [15]: changes in parasitized red cell lysis, either direction – P. falciparum Indochina, OD700, 3 h, PSAC antagonist project, primary screen (AID 1156). To be noted: P. falciparum-infected erythrocytes, osmotic lysis, higher = more signal, called active from +8 up or from −8 down.
Assay [16] is described as follows: plasmodial surface anion channel blockers, osmotic lysis – cell-based, P. falciparum Indochina, OD700, 18 h, primary screen (AID 1157). Conditions: P. falciparum Indochina infected erythrocytes, osmotic lysis OD700, 18 h; higher = more signal, called active from +8 up or from −8 down.
The nature of assay [17]: S6 kinase pathway phospho-S6 level changes – cell-based, A549, cytoblot, luminescence, serum-stimulated, primary screen (AID 1158).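 Further: serum-stimulated A549 lung adenocarcinoma cells; signal is phosphorylated S6 detected by cytoblot immunostaining with HRP secondary.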 To be noted: 5 h, higher = more signal.
The target in assay [18] is NADPH oxidase 2 (Homo sapiens) (UniProt P04839). Kind of assay: compounds shifting NOX2 Amplex Red fluorescence – cell-based, HEK293-NOX2, PMA-stimulated, NOX inhibitor project, primary screen (AID 1159). Further: test concentration not given here. Conditions: 45 min, higher = more signal, called active from +8 up or from −8 down.
Assay [19] addresses NADPH oxidase 4 (Homo sapiens) (UniProt Q9NPH5). Briefly: compounds shifting NOX4 Amplex Red fluorescence – cell-based, HEK293-NOX4, tetracycline-induced, NOX inhibitor project, primary screen (AID 1160). Conditions: HEK293-NOX4, Amplex Red H2O2 fluorescence, 45 min; higher = more signal, called active from +8 up or from −8 down.
Assay [20] concerns the target NADPH oxidase 5 (Homo sapiens) (UniProt Q96PH1). Kind of assay: compounds shifting NOX5 Amplex Red fluorescence – cell-based, HEK293-NOX5, NOX inhibitor project, primary screen (AID 1161). Conditions: HEK293-NOX5, ionomycin, 45 min, higher = more signal.

Chain of NADPH oxidase 2 (Homo sapiens) (P04839 whole entry, looked up): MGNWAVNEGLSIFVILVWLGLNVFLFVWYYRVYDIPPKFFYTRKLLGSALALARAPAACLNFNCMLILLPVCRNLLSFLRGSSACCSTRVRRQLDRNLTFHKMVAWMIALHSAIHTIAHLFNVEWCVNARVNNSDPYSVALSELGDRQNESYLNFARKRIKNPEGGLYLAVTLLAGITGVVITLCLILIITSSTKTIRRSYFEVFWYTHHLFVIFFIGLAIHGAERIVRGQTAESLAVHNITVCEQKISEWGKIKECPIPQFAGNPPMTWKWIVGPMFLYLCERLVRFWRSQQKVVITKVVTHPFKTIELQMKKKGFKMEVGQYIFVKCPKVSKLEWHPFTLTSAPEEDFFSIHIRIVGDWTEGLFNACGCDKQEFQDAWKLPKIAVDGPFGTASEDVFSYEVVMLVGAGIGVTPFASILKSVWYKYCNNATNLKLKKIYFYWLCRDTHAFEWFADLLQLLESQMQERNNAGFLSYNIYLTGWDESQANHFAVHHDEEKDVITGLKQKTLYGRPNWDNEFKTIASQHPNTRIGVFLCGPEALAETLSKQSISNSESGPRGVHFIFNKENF
Chain of NADPH oxidase 5 (Homo sapiens) (Q96PH1 whole entry, looked up): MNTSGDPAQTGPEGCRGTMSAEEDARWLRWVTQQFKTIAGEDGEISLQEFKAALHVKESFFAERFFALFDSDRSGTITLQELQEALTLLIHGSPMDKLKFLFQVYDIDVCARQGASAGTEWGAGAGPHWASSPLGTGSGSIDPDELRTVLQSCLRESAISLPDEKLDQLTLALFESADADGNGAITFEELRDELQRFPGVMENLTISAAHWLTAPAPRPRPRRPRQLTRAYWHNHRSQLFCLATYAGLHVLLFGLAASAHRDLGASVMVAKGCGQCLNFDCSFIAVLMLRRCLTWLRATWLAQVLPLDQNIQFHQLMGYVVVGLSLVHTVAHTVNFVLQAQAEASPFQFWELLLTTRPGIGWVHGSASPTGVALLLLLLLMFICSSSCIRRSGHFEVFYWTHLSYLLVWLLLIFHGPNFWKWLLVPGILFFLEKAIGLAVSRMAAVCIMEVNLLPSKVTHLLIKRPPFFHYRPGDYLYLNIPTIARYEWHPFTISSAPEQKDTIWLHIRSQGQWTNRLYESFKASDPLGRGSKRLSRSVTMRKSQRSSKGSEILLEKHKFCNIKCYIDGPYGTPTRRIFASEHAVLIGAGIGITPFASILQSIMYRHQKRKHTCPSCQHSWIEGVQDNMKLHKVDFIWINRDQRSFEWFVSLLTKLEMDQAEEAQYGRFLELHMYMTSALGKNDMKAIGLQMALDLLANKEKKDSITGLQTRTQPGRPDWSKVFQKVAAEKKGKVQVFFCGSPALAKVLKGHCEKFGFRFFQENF
Chain of NADPH oxidase 4 (Homo sapiens) (Q9NPH5 whole entry, looked up): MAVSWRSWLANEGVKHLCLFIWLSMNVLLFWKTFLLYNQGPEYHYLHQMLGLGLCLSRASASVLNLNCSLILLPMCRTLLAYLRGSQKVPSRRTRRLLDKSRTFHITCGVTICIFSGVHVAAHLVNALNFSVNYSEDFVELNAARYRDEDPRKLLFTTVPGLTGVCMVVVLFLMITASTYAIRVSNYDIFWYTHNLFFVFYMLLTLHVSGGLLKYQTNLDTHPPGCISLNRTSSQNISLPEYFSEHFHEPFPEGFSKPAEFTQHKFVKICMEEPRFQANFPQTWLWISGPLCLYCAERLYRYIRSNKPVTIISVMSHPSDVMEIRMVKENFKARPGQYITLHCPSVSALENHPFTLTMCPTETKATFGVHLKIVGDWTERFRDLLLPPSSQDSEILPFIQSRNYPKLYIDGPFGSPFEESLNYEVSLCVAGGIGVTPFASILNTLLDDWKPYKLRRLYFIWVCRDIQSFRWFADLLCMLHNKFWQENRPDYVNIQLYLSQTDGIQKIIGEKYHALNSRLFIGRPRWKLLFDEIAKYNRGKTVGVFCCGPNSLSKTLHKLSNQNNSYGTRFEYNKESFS
Chain of Streptavidin (Streptomyces avidinii) (P22629 whole entry, looked up): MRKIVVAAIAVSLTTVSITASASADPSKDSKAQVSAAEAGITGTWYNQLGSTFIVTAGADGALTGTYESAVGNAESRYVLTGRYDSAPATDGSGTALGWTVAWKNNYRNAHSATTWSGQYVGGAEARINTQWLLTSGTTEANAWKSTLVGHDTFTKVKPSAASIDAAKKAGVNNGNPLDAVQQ
Chain of Torsin-1A (Homo sapiens) (O14656 whole entry, looked up): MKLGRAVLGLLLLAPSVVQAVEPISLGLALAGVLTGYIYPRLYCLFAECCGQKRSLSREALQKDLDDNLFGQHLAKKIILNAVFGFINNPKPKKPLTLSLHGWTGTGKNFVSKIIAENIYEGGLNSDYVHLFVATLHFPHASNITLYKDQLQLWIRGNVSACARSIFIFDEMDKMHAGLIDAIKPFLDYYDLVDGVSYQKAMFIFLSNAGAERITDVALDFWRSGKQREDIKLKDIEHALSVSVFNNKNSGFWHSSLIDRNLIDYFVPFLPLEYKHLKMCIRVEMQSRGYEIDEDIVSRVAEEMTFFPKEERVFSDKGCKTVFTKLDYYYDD

As to `COC(=O)[C@@]1(Cc2ccccc2)[C@H]2c3cc(C(=O)N4CCCC4)n(Cc4ccc(S(C)(=O)=O)cc4)c3C[C@H]2CN1C(=O)c1ccccc1`, the composite z-score in assay [1] is -0.0831; in [6], 2.21; in [7] it was 0.401; in assay [8], 0.758; in assay [9], 0.81; in [10] it was -0.344. This compound also displayed a composite z-score in assay [12] of 0.198. The z-score in assay [2] was -1.22 (inactive); in assay [3] it was 0.779 (inactive); in [4], 0.959 (inactive); in assay [5], 0.266 (inactive); in assay [11] it was -0.94 (inactive); in assay [13], 1.98 (inactive). Moreover, the z-score in [14] was 0.238 (inactive); in assay [15], 0.716 (inactive); in assay [16] it was 0.742 (inactive); in assay [17] it was -0.121; in assay [18] it was 0.613 (inactive); in assay [19], -1.16 (inactive). For the same compound, the z-score in [20] is -1.9.

With `CNS(=O)(=O)c1ccc(C)cc1`, the composite z-score was 0.365 in [1]; 0.385 in [6]; -0.231 in assay [7]; 0.293 in assay [8]; 0.371 in [9]; 0.962 in assay [10]. In addition, the composite z-score in [12] was -0.371. Also, the z-score in [2] was -1.48 (inactive); in assay [3] it was -0.307 (inactive); in [4], -0.0576 (inactive); in assay [5], -0.391 (inactive); in assay [11] it was 2.78 (inactive); in assay [13] it was -0.699 (inactive). In addition, the z-score in assay [14] was -1.07 (inactive); in [15] it was -0.886 (inactive); in assay [16], -2.23 (inactive); in assay [17], 0.929; in assay [18], 2.36 (inactive); in assay [19], 0.878 (inactive). The z-score in assay [20] is 0.669.

Turning to `C=C[C@H](OC)[C@@H](OC(=O)Nc1ccc(OC)cc1)c1ccc(O)c(F)c1`, the composite z-score was -0.311 in assay [1]; -1.2 in [6]; -0.179 in assay [7]; 0.732 in assay [8]; -0.11 in assay [9]; 0.665 in assay [10]. In addition, in [12], the composite z-score stood at 0.0921. Further, the z-score was -3.6 (inactive) in assay [2]; -0.689 (inactive) in assay [3]; 1.24 (inactive) in [4]; 3.4 (inactive) in [5]; 0.496 (inactive) in [11]; 4.19 (inactive) in assay [13]. For the same compound, the z-score in assay [14] was 0.484 (inactive); in assay [15] it was -0.433 (inactive); in [16], 0.253 (inactive); in [17], -0.102; in assay [18], -1.5 (inactive); in [19] it was 1.1 (inactive). Besides, the z-score in [20] came out at 5.13.

On to `COCCOC(=O)N1C(=O)[C@@]2(c3cc(C#CCC(C(=O)OC)C(=O)OC)ccc31)[C@H](c1ccccc1OCCO)N1[C@H](c3ccccc3)[C@H](c3ccccc3)OC(=O)[C@H]1[C@@H]2C(=O)N1CCN(c2ncccn2)CC1`, for which the composite z-score in assay [1] is 0.621; in assay [6], 0.635; in assay [7], 0.0384; in [8], 1.01; in assay [9] it was 1.19; in assay [10], 1.89. In [12], this compound displayed a composite z-score of 1.16. Moreover, the z-score in assay [2] is -4.45 (inactive); in assay [3], -1.09 (inactive); in [4] it was -0.479 (inactive); in assay [5], 1.7 (inactive); in assay [11] it was 1.2 (inactive); in assay [13], 2.83 (inactive). For the same compound, the z-score was 1.11 (inactive) in assay [14]; 1.28 (inactive) in assay [15]; 0.851 (inactive) in assay [16]; -0.139 in [17]; 0.823 (inactive) in assay [18]; 0.656 (inactive) in assay [19]. For the same compound, the z-score in assay [20] turned out to be 1.27.

As for `O=C(NCCN1CCOCC1)C1N=C(c2ccc(OCCCO)cc2)N(c2ccccc2)O1` (stereo not given), the composite z-score in assay [1] amounted to 0.889; in [6], 0.284; in assay [7], 0.0219; in assay [8], 1.86; in [9], 2.3; in assay [10], 1.42. Moreover, the composite z-score in [12] was determined as 0.0709. For the same compound, the z-score in [2] was 0.213 (inactive); in assay [3], 1.27 (inactive); in assay [4], 1.78 (inactive); in [5], 0.552 (inactive); in [11], 0.759 (inactive); in assay [13], 6.99 (inactive). The z-score is 0.287 (inactive) in assay [14]; -0.625 (inactive) in assay [15]; 0.399 (inactive) in [16]; -0.441 in [17]; 1.45 (inactive) in assay [18]; -0.0142 (inactive) in [19]. Moreover, the z-score in [20] was -0.429.
